The text below walks through data of PubChem BioAssay AID1645838 (ICCB-Longwood Screening Facility, Harvard Medical School, 2021).

“And” between values parts separate entries of the source, which are not always exact repeats. Equal entries are not always repeated. In all, about 2,000 compounds went through this assay and about 100 (5%) were called active. Cut-off read from the data, not from the text of the source: active = z-score above about 2; inactive = the rest. The entries come from a sample that favours actives as a whole.

The assay in a line: supercomplex reporter luminescence per Hoechst cell count – Hoechst nuclei count (AID 1645838).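 For all read-outs here: control cybrid cells.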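 For z-score: higher means more mitochondrial supercomplex formation.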 Particulars: Cells, luminescence/Hoechst cell count ratio; for z-score: stronger effect = higher value; for cell count: measured here: cell number, Hoechst nuclei count.
Setting [1] is: library stock concentration (final well concentration not given) 80 uM.
[2] abbreviates: library stock concentration (final well concentration not given) 400 uM.
Where [3] appears, read: library stock concentration (final well concentration not given) 2 mM.
The mark [4] stands for this setting: library stock concentration (final well concentration not given) 10 mM.
Where [5] appears, read: library stock concentration (final well concentration not given) 46 uM.
Setting [6] is: library stock concentration (final well concentration not given) 278 uM.
Where [7] appears, read: library stock concentration (final well concentration not given) 1.67 mM.

For `CCCCC/C=C\C/C=C\C/C=C\C/C=C\CCCC(=O)NC(CO)CO`, the z-score was 4 (active) and the cell count stood at 4470.

As for `CCCCC/C=C\C/C=C\C/C=C\C/C=C\CCCC(=O)N[C@H](C)CO`, the z-score is -0.466 (inactive) and the cell count was determined as 6100.

Regarding `CCCCC/C=C\C/C=C\C/C=C\C/C=C\CCCC(=O)N[C@@H](C)CO`, the z-score is 0.0527 (inactive) and the cell count amounted to 5800.

Regarding `CNCCCCCCN(C)N(O)N=O`, the z-score is 0.0102 (inactive) and the cell count was determined as 6050.

On to `CCCCCCC(=O)O[C@H]1CC[C@H]2[C@@H]3C=CC4=CC(=O)CC[C@]4(C)[C@H]3CC[C@]12C`, for which the z-score was -0.283 (inactive) and the cell count is 5360.

Regarding `COC1C(OC(=O)NC(=O)CCl)CC[C@]2(CO2)[C@@H]1[C@@]1(C)OC1CC=C(C)C` (stereo not given in full), the z-score is, setting by setting: under setting [1], -0.0262 (inactive); under setting [2], 0.199 (inactive); under setting [3], 1.06 (inactive); under setting [4], 2.72 (active). In addition, the cell count came to 3980 under setting [1], 3760 under setting [2], 3110 under setting [3] and 1800 under setting [4].

For the compound `c1cc2cc(N3CCNCC3)ccc2cn1`, the z-score was 0.406 (inactive) and the cell count is 4610.

For the compound `CCCCC/C=C\C/C=C\C/C=C\C/C=C\CCCC(=O)NCCc1ccc(O)c(O)c1`, the z-score was 0.0355 (inactive) and the cell count is 5380.

With `CS(=O)CCCCN=C=S` (stereo not given), where the note is “library stock 10 mM”, the outcome is “inactive; censored for cell count”. For the same compound, the z-score runs as follows: under setting [1], -0.41 (inactive); under setting [2], -0.338 (inactive); under setting [3], 0.15 (inactive). Further, the cell count stood at 6580 under setting [1], 6460 under setting [2] and 5610 under setting [3].

Consider `CCCCCCC(=O)CCCCCC/C=C/C[C@@H](O)[C@H](O)[C@@](N)(CO)C(=O)O`, for which the z-score was 5.47 (active) and the cell count came to 4740.

Regarding `CCCCCCCC/C=C\CCCCCCCC(=O)N[C@H](C)CO`, the z-score is 0.127 (inactive) and the cell count came to 5170.

On to `CCCCC/C=C\C/C=C\CCCCCCCC(=O)NCCO`, for which the outcome is “inactive; censored for cell count”.

Take `CCCCC/C=C\C/C=C\C/C=C\C/C=C\CCCC(=O)Nc1ccc([N+](=O)[O-])cc1`: the z-score is -0.128 (inactive) and the cell count stood at 5210.

For the compound `CCCCC/C=C\C/C=C\C/C=C\C/C=C\CCCC(=O)NCCc1c[nH]c2ccc(O)cc12`, the z-score was 1.36 (inactive) and the cell count amounted to 5300.

For the compound `O=NN(O)N1CCC[C@H]1C(=O)O`, the z-score was -0.00248 (inactive) and the cell count came out at 5130.

Consider `CN=C(NS(=O)(=O)c1ccc(Cl)cc1)N1C[C@@H](c2ccccc2)C(c2ccc(Cl)cc2)=N1`, for which the z-score is -0.26 (inactive) and the cell count came out at 5290.

Turning to `Cc1sc2c(c1C)C(c1ccc(Cl)cc1)=NC(CC(=O)OC(C)(C)C)c1nnc(C)n1-2` (stereo not given), the z-score runs as follows: under setting [1], 1.22 (inactive); under setting [2], 2.15 (active); under setting [3], 4.36 (active); under setting [4], 5.69 (active). For the same compound, the cell count by setting is: under setting [1], 5120; under setting [2], 4600; under setting [3], 3540; under setting [4], 2860.

Consider `Cc1sc2c(c1C)C(c1ccc(Cl)cc1)=NC(CC(=O)Nc1ccc(O)cc1)c1nnc(C)n1-2` (stereo not given), for which the z-score was 1.4 (inactive) under setting [1], 3.81 (active) under setting [2], 7.81 (active) under setting [3] and 8.99 (active) under setting [4]. Also, the cell count runs as follows: under setting [1], 5230; under setting [2], 4010; under setting [3], 2830; under setting [4], 2330.

Turning to `Cc1sc2c(c1C)C(c1ccc(Cl)cc1)=NC(CC(N)=O)c1nnc(C)n1-2` (stereo not given), the z-score runs as follows: under setting [5], 0.632 (inactive); under setting [6], 2.69 (active); under setting [7], 7.71 (active); under setting [4], 10.6 (active). The cell count came to 5970 under setting [5], 4460 under setting [6], 2880 under setting [7] and 2360 under setting [4].

Regarding `C[N@@+]1(CC2CC2)CC[C@]23c4c5ccc(O)c4OC2C(=O)CC[C@@]3(O)C1C5` (stereo not given in full), the z-score under setting [1] is 0.853 (inactive), the z-score under setting [2] is 0.439 (inactive), the z-score under setting [3] is 1.12 (inactive) and the z-score under setting [4] is 0.0218 (inactive). In addition, the cell count under setting [1] was 4560, the cell count under setting [2] was found to be 4560, the cell count under setting [3] is 3990 and the cell count under setting [4] stood at 4440.

Consider `CN=C(NS(=O)(=O)c1ccc(Cl)cc1)N1CC(c2ccccc2)C(c2ccc(Cl)cc2)=N1` (stereo not given), for which the z-score is 0.263 (inactive) and the cell count was determined as 4560.

Regarding `CCCC(=O)N[C@H]1CCOC1=O`, the z-score was -0.00429 (inactive) and the cell count stood at 5280.

Turning to `O=C1C(=O)c2cccc3cccc1c23`, the outcome (library stock 10 mM) is “inactive; censored for cell count”. Further, the z-score was -0.293 (inactive) under setting [1], -0.13 (inactive) under setting [2] and 0.0237 (inactive) under setting [3]. The cell count runs as follows: under setting [1], 5390; under setting [2], 5120; under setting [3], 4940.

For the compound `CCCCC/C=C\C/C=C\C/C=C\C/C=C\CCCC(=O)OCCN`, the z-score is -1.23 (inactive) and the cell count amounted to 5760.

Consider `COc1nc(C)nc(NC(=O)NS(=O)(=O)c2ccccc2Cl)n1`, for which the z-score is, setting by setting: under setting [5], 0.223 (inactive); under setting [6], 0.421 (inactive); under setting [7], 0.438 (inactive); under setting [4], 0.591 (inactive). Further, the cell count reads like this: under setting [5], 6660; under setting [6], 6640; under setting [7], 6690; under setting [4], 6980.

Consider `NC(=NCCCC(N)C(=O)O)N[N+](=O)[O-]` (stereo not given), for which the z-score under setting [5] is -0.276 (inactive), the z-score under setting [6] is -0.202 (inactive), the z-score under setting [7] was -0.093 (inactive) and the z-score under setting [4] was -0.00821 (inactive). The cell count is 5020 under setting [5], 4960 under setting [6], 5010 under setting [7] and 4490 under setting [4].

Turning to `O=C(NC(COc1ccc2[nH]c(=O)[nH]c2c1)c1ccccc1)c1cccn(Cc2ccc(F)c(F)c2)c1=O` (stereo not given), the z-score reads like this: under setting [1], -0.974 (inactive) and -0.18 (inactive); under setting [2], -0.76 (inactive) and -0.318 (inactive); under setting [3], -0.629 (inactive) and -0.22 (inactive); under setting [4], -0.746 (inactive) and -0.664 (inactive). In addition, the cell count reads like this: under setting [1], 5360 and 6280; under setting [2], 4530 and 6370; under setting [3], 5030 and 6190; under setting [4], 4470 and 5840.

In the case of `CCCN(CCCN)N(O)N=O`, the z-score is 0.0434 (inactive) and the cell count was determined as 5220.

Take `COc1ccc2cc(C(C#N)OC(=O)OCC3OC3c3ccccc3)ccc2c1` (stereo not given): the z-score is -0.334 (inactive) and the cell count was determined as 4870.

Turning to `CCCCCCCCCCCCCCCCOC[C@@H](O)COP(=O)([O-])OCC[N+](C)(C)C`, the z-score was -1.65 (inactive) and the cell count turned out to be 5770.

`CCCC[C@@H](C)C(OC(=O)C[C@@H](CC(=O)O)C(=O)O)C(C[C@@H](C)C[C@H](O)CCCC[C@@H](O)C[C@H](O)[C@H](C)N)OC(=O)C[C@@H](CC(=O)O)C(=O)O` (stereo not given in full): the z-score was -0.0113 (inactive) and the cell count was 5860.

Take `NCCc1c(Cl)cccc1Cl`: the z-score is 0.124 (inactive) under setting [1], 0.256 (inactive) under setting [2], 0.163 (inactive) under setting [3] and -0.533 (inactive) under setting [4]. Further, the cell count came out at 5290 under setting [1], 5420 under setting [2], 5540 under setting [3] and 5250 under setting [4].

`CCCCCCCCCCCCCCCC(=O)OC[C@H](COP(=O)([O-])OCC[N+](C)(C)C)OC(=O)CCCC=O`: the z-score was 0.248 (inactive) and the cell count turned out to be 4750.

As for `Cc1nc(-c2ccc(-c3ccc(C(=O)N4CCc5cc6c(cc54)C4(CCN(C)CC4)CO6)cc3)c(C)c2)no1`, the z-score under setting [1] is -0.255 (inactive), the z-score under setting [2] is 0.0819 (inactive), the z-score under setting [3] was -0.0801 (inactive) and the z-score under setting [4] was 3.86 (active). In addition, the cell count by setting is: under setting [1], 5300; under setting [2], 5160; under setting [3], 5100; under setting [4], 1770.

As for `CC1CNCCc2ccc(Cl)cc21` (stereo not given), the z-score by setting is: under setting [1], -0.315 (inactive); under setting [2], -0.24 (inactive); under setting [3], -0.135 (inactive); under setting [4], -0.0867 (inactive). The cell count was 6030 under setting [1], 5570 under setting [2], 5830 under setting [3] and 5720 under setting [4].
